The record followed here is PubChem BioAssay AID1259400 (National Center for Advancing Translational Sciences (NCATS), 2018).

Where “and” joins values, the source holds several entries; their conditions need not be identical. Equal entries are not always repeated. About 2,100 (0.6%) of roughly 350,000 compounds were called active. Not shown: some 1% with an inconclusive outcome.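 How the source made its calls: active means activity change of -60% or lower, but not beyond a set lower limit; inconclusive means change between -60% and -40%, or beyond the set limit; inactive means change above -40%.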 Only a selection was taken, and actives are over-represented in it overall. The source holds several records for some structures; these can differ, active in one and inactive in another.
On the % scale 0 is the no-effect control and ±100 the full control effect.

Sequence of Relaxin receptor 1 (Homo sapiens) (Q9HBX9 whole entry, looked up): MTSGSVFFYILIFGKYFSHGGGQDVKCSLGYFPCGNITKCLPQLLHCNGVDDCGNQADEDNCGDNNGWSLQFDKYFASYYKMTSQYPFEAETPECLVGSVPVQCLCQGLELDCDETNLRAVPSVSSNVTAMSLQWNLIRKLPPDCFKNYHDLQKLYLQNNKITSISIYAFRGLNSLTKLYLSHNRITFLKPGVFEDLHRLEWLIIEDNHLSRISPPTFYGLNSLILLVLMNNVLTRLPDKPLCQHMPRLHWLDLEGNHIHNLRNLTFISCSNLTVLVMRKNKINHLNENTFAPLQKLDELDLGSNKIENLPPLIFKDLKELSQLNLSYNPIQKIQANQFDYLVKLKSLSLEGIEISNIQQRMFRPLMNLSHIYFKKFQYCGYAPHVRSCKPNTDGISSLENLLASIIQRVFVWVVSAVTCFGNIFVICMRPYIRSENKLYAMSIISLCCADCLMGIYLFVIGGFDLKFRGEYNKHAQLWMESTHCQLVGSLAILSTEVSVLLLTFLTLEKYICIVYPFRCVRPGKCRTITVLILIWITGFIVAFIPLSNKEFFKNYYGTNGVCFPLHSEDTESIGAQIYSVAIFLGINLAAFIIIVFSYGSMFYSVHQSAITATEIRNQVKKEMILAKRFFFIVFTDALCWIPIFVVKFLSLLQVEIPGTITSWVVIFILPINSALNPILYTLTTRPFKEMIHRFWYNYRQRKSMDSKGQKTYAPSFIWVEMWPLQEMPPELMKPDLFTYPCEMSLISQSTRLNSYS

This test addresses Relaxin receptor 1 (Homo sapiens) (UniProt Q9HBX9). Briefly: qHTS Assay for Antagonists of the Relaxin Receptor RXFP1. To be noted: HEK293-RXFP1, relaxin-stimulated cAMP HTRF, 30 min; at 57.5 µM; stronger effect = lower value. (qHTS replaces the single test concentration by a dilution series.)
As to `O=C(CSc1oc(-c2ccc(F)cc2)nc1S(=O)(=O)c1ccc(Br)cc1)NC1CCCCC1`, the activity change, negative = inhibition was -5.96% (inactive).

For `Cn1c(C(=O)N2CCC(C(=O)N3CCN(c4ccccc4)CC3)CC2)cc2sccc21`, the activity change, negative = inhibition was -7.62% (inactive).

Consider `Cc1noc(/C=C/N(C)C)c1S(=O)(=O)N1CCCC(C(=O)Nc2cccc(F)c2)C1` (stereo not given), for which the activity change, negative = inhibition was -3.51% (inactive).

On to `CCN1CCN(C(=O)N[C@@H](C(=O)N[C@@H]2C(=O)N3[C@@H]2SC(C)(C)[C@H]3C(=O)O)c2ccccc2)C(=O)C1=O`, for which the activity change, negative = inhibition is -3.73% (inactive).

With `CC(C)c1ccc(Nc2nnc(SCC(=O)c3nnc(-c4ccccc4)o3)s2)cc1`, the activity change, negative = inhibition is -83.3% (active).

With `Cc1cccc(N2CCN(C(=O)c3cnc(N4CCCC4)nc3C)CC2)c1C`, the activity change, negative = inhibition was -77.6% (active).

As to `COc1ccc(NC(=O)NC(C)c2c(-n3cccc3)sc(C)c2C)cc1OC` (stereo not given), the activity change, negative = inhibition is -9.76% (inactive).

In the case of `CSc1ccccc1-c1nnc(NC(=O)c2ccc3c(c2)OCCO3)o1`, the activity change, negative = inhibition was 23.7% (inactive).

Take `Cc1nnc(N/N=C/C2CC=CCC2)[nH]c1=O` (stereo not given): the activity change, negative = inhibition is -71.6% (active).

As to `Cc1cc(C)c2oc(C(=O)Nc3ccc(S(=O)(=O)N4CCCCCC4)cc3)cc(=O)c2c1`, the activity change, negative = inhibition is -1.32% (inactive).

Take `CCOc1ccc(S(=O)(=O)c2cn(Cc3ccccc3)c3ccc(OCC)cc3c2=O)cc1`: the activity change, negative = inhibition is -11.7% (inactive).

As for `O=C(CCl)Nc1cccc(CP(=O)(c2ccccc2)c2ccccc2)c1`, the activity change, negative = inhibition was -12.2% (inactive).

Turning to `Cc1cc(NC(=O)CSc2nnc(-c3ccc(Cl)s3)o2)no1`, the activity change, negative = inhibition is -21% (inactive).

For `COc1ccc(C2Sc3ccccc3NC3=C2C(=O)c2ccccc23)c(OC)c1OC` (stereo not given), the activity change, negative = inhibition was 3.16% (inactive).

In the case of `O=C(CCN1CCN(C/C=C/c2ccccc2)CC1)Nc1ccccc1Cl`, the activity change, negative = inhibition is 3.3% (inactive).

As for `Cc1cccc(NC(c2cccc(F)c2)c2ccc3ccc(C)nc3c2O)n1` (stereo not given), the activity change, negative = inhibition was -1.75% (inactive).

In the case of `CC1(C)CC(N2CCN(C(c3ccccc3)c3ccccc3)CC2)=CC(=[N+]2CCCCC2)C1`, the activity change, negative = inhibition was -86.5% (active).

`CC(C)c1ccc(OCC(=O)N(Cc2ccc(N(C)C)cc2)C2CCS(=O)(=O)C2)cc1` (stereo not given): the activity change, negative = inhibition is -31.5% (inactive).

Consider `CCCNC(=O)CCC(=O)N1Cc2ccccc2Oc2ncccc21`, for which the activity change, negative = inhibition was -2.12% (inactive).

On to `O=C(COC(=O)c1ccc(Oc2ccccc2)cc1)Nc1nnc(-c2ccccc2)o1`, for which the activity change, negative = inhibition is -76.2% (active).

Consider `OCC(CO)(CO)NCc1ccc(-c2ccccc2)cc1`, for which the activity change, negative = inhibition is -7.18% (inactive).

With `Cc1nnc(C(=O)NC(C)(C)c2nc(C(=O)NCc3ccc(F)cc3)c(O)c(=O)n2C)o1`, the activity change, negative = inhibition is -18.2% (inactive).

With `Cc1ccc(N(C(=O)c2snc(C(N)=O)c2N)C(C(=O)NCC2CCCO2)c2c[nH]c3ccccc23)cc1` (stereo not given), the activity change, negative = inhibition was -19% (inactive).

Turning to `O=C(CSc1ccc([N+](=O)[O-])cn1)Nc1ccc(N2CCOCC2)cc1`, the activity change, negative = inhibition is -66.8% (active).

As to `O=C(NCCCN1CCN(c2cccc(Cl)c2)CC1)c1nnc(Cc2ccc(F)cc2Cl)o1`, the activity change, negative = inhibition was -19.5% (inactive).

`COc1ccc(C(=O)NCC(c2ccc(N(C)C)cc2)N2CCc3ccccc32)c(OC)c1` (stereo not given): the activity change, negative = inhibition was -11.3% (inactive).

Take `COC(=O)c1nc(Cl)c(Cl)nc1N`: the activity change, negative = inhibition is -98.8% (active).

On to `CC1CCN(S(=O)(=O)c2ccc3c(ccn3CCC(=O)NCc3ccc(N(C)C)cc3)c2)CC1`, for which the activity change, negative = inhibition was -7.88% (inactive).

For `CCCC(=O)O[C@]1(C(=O)COC(=O)CC)CC[C@@H]2[C@@H]3CCC4=CC(=O)CC[C@]4(C)[C@H]3[C@@H](O)C[C@@]21C`, the activity change, negative = inhibition is -16.1% (inactive).

With `CC(=O)c1ccc(N2CCN(c3nc4c(S(=O)(=O)c5ccccc5)nnn4c4ccc(Cl)cc34)CC2)cc1`, the activity change, negative = inhibition was -10.3% (inactive).

Consider `COc1ccc(C)cc1N(C)C(=O)c1c(C)oc2ncnc(N3CCOCC3)c12`, for which the activity change, negative = inhibition is -0.158% (inactive).

On to `CCCCNC(=O)c1cc(-c2ccc(Cl)c(Cl)c2)on1`, for which the activity change, negative = inhibition was -6.36% (inactive).

`Cc1ccc(C2CCN(C(=O)c3cnn(-c4ccccc4Cl)c3C3CCN(C(=O)OC(C)(C)C)CC3)C2)cc1` (stereo not given): the activity change, negative = inhibition is -70.8% (active).

Consider `CCC(CC)C(=O)N1CCN(c2cccc(C)c2C)CC1`, for which the activity change, negative = inhibition is -5.41% (inactive).

On to `C[N+](C)(CCOc1ccccc1)Cc1cccs1` (tested in a mixture with another compound), for which the activity change, negative = inhibition was 10.6% (inactive).

For the molecule `Cc1ccc2nsnc2c1NC(=O)c1ccccc1[N+](=O)[O-]`, the activity change, negative = inhibition was -9.18% (inactive).

As for `COc1ccc2c(CNCCc3ccccc3C)c(C(=O)O)n(Cc3ccccc3C)c2c1`, the activity change, negative = inhibition was -12.7% (inactive).

Consider `Cc1cccc(N2CCN(C3=C(c4ccccc4)C(=O)c4ccccc43)CC2)c1C`, for which the activity change, negative = inhibition was -0.811% (inactive).

For `COc1ccc(N2CCN(C(=O)CCSCc3ccccc3F)CC2)cc1`, the activity change, negative = inhibition is -7.15% (inactive).

Turning to `Cc1ccc(CN2CCC(CNC(=O)c3cnn(-c4ccccc4Cl)c3C3CCN(C(=O)OC(C)(C)C)CC3)CC2)cc1`, the activity change, negative = inhibition was -35.3% (inactive).

Regarding `CCOC(=O)c1ccc(NC(=O)c2c(NCc3cccs3)sc3c2CCCC3)cc1`, the activity change, negative = inhibition is -24.5% (inactive).

For the molecule `Cc1ccccc1N/C(SCc1ccc(Cl)cc1)=C(/C#N)C(N)=O`, the activity change, negative = inhibition is -65.6% (active).

Regarding `Cc1ccccc1OCc1ccc(-c2nc(C#N)c(N3CCCCC3)o2)o1`, the activity change, negative = inhibition was -8.24% (inactive).

In the case of `CCN1CCC2(CC1)N=C(c1ccc(F)cc1)C(=S)N2C(=O)c1ccc(C)cc1`, the activity change, negative = inhibition was 8.98% (inactive).

As to `COC(=O)CSc1nnc(-c2cccnc2)o1`, the activity change, negative = inhibition was 5.1% (inactive).

Turning to `CCC1(CC)Cc2ccccc2-c2nc(CCl)[nH]c(=O)c21`, the activity change, negative = inhibition is -80.4% (active).

As to `Cc1ccc(CN(C(=O)COc2ccc(Cl)cc2C)C2CCS(=O)(=O)C2)o1` (stereo not given), the activity change, negative = inhibition was -6.16% (inactive).

Take `Cc1ccc(C)c(Cn2c(C(=O)O)c(CNCc3cccs3)c3ccccc32)c1`: the activity change, negative = inhibition was -81.9% (active).

On to `Cc1nnc(Nc2ccccc2F)s1`, for which the activity change, negative = inhibition was 3.61% (inactive).

For `O=C(Nc1cccc(Cl)c1)c1csnn1`, the activity change, negative = inhibition is -3.98% (inactive).

With `CCN(CCCNC(=O)CSc1cc(=O)n(C)c2cc(Cl)ccc12)c1cccc(C)c1`, the activity change, negative = inhibition is 14% (inactive).

As for `COc1cccc(NC(=O)CSc2nnc(-c3cccnc3)o2)c1`, the activity change, negative = inhibition was -83.2% (active).

Take `CC(C)(C)CC(C)(C)NCC(O)COCCOc1ccc(Br)cc1` (stereo not given): the activity change, negative = inhibition is -90.2% (active).

With `Cc1nnc(N/N=C/c2ccccn2)[nH]c1=O`, the activity change, negative = inhibition was 5.71% (inactive).

`COC(=O)[C@@H]1CC2=CC(=O)CC[C@]2(C)[C@@]23O[C@@H]2C[C@@]2(C)[C@@H](CC[C@@]24CCC(=O)O4)[C@H]13`: the activity change, negative = inhibition was 12.2% (inactive).

For the molecule `COc1ccc(-c2nc(CCNC(=O)c3ccc(Br)o3)cs2)cc1`, the activity change, negative = inhibition was -32.7% (inactive) and -89.7% (active).

Regarding `O=C(NNC(=O)C1CCN(c2ncccn2)CC1)c1ccccc1`, the activity change, negative = inhibition is 0.68% (inactive).

`CCOc1ccc(CNC(=O)C2CCCN(S(=O)(=O)N(CC)c3ccc(OCC)cc3)C2)cc1` (stereo not given): the activity change, negative = inhibition was -7.3% (inactive).

`CC(C)Cn1c(=O)c2ccccc2n2c(-c3cccc(Cl)c3)nnc12`: the activity change, negative = inhibition was -13.9% (inactive).

In the case of `COc1ccc(CCNC(=O)c2c3c(nc4ccccc24)C(=O)N(C2CCCCC2)C3)cc1OC`, the activity change, negative = inhibition was -34% (inactive).

On to `Cc1ccc(-n2ncc3c2CCCC3NC(=O)c2cnccn2)cc1C` (stereo not given), for which the activity change, negative = inhibition was -3.03% (inactive).

Regarding `O=C(CSc1nc2c(c(=O)[nH]1)CN(Cc1ccc(F)cc1)CC2)Nc1ccccc1Cl`, the activity change, negative = inhibition was -5.69% (inactive).

With `O=C(Nc1ccc(Oc2ccccc2)cc1)C1CCN(S(=O)(=O)c2ccc(Cl)cc2)CC1`, the activity change, negative = inhibition was -26.7% (inactive).

Turning to `Cc1ccc(-c2nc(S(=O)(=O)c3ccc(C)cc3)c(N3CCCCCC3)o2)cc1`, the activity change, negative = inhibition is 2.42% (inactive).

Consider `COCCCNC(=O)c1c(NC(=O)c2cc(=O)c3cc(C)c(C)cc3o2)sc2c1CCCC2`, for which the activity change, negative = inhibition was -4.73% (inactive).

For `COC(=O)c1ccccc1NC(=O)C(Cc1ccccc1)N1Cc2ccccc2C1=O` (stereo not given), the activity change, negative = inhibition is -13.9% (inactive).

With `CCCn1c2ccccc2c2cnn(CC(=O)N3CCCC(C(=O)OCC)C3)c(=O)c21` (stereo not given), the activity change, negative = inhibition is 3.38% (inactive).

In the case of `CCOC(=O)N1CCc2c(sc3c2c(=O)n(Cc2ccccc2)c(=O)n3CC(=O)Nc2cccc(C)c2)C1`, the activity change, negative = inhibition was 4.91% (inactive).

In the case of `CCCN1CCc2nc(N3CCN(C)CC3)ncc2C1`, the activity change, negative = inhibition is 3.24% (inactive).

Regarding `O=C(OCCN1CCOCC1)c1cccnc1Nc1cccc(C(F)(F)F)c1`, the activity change, negative = inhibition was -38.4% (inactive).

For `CCOc1ccc(-c2nonc2NC(=O)c2oc3ccc(C)cc3c2C)cc1OCC`, the activity change, negative = inhibition was 6.02% (inactive).

For the molecule `CCc1nc(-c2cc(S(=O)(=O)N3CCN(c4ccc(OC)cc4)CC3)ccc2OC)no1`, the activity change, negative = inhibition was 0.921% (inactive).

Take `COc1cccc(C(=O)NC(=O)Nc2ccc(-c3cc(C(F)(F)F)nn3-c3ccccc3)cc2)c1`: the activity change, negative = inhibition is -5.11% (inactive).

Consider `CCN1CCN(c2ncnc3c2cnn3-c2ccc(C)c(C)c2)CC1`, for which the activity change, negative = inhibition is -9.99% (inactive).

As to `COCCCN1CCC(NC(=O)c2cc(Cl)c(N)c3c2OCC3)CC1`, the activity change, negative = inhibition was -9.44% (inactive).
